More than one record can exist for a structure, and the calls need not agree. The source made the active and inactive calls. How the source made its calls: active means hit-call score of the fitted dose curve at least 0.9, where 1 is the maximum; inactive means score below 0.9.
These compounds were tested on urokinase plasminogen activator (uPA), PLAU (gene 5328) (assay: BSK_BE3C_uPA: BioMAP Diversity Plus: BE3C Assay for urokinase plasminogen activator (uPA) Biomarker Activity (AID 2283038)). Settings: primary human bronchial epithelial cells; actives raise or lower the signal.
Procedure: BSK_BE3C is a cell-based, multiplexed-readout assay that uses bronchial epithelial cell, a human lung primary cell, with measurements taken at 24 hours after chemical dosing in a 96-well plate.BSK_BE3CA is an assay component measured in the BSK_BE3C assay. It measures uPA antibody related to regulation of gene expression using ELISA technology.Data from the assay component BSK_BE3CA was analyzed into 1 assay endpoint. This assay endpoint, BSK_BE3CA, was analyzed with bidirectional fitting relative to DMSO as the negative control and baseline of activity. Using a type of binding reporter, gain or loss-of-signal activity can be used to understand changes in the signaling as they relate to the gene PLAU. Furthermore, this assay endpoint can be referred to as a primary readout, because this assay has produced multiple assay endpoints where this one serves a signaling function. To generalize the intended target to other relatable targets, this assay endpoint is annotated to the protease intended target family, where the subfamily is serine protease.
The levels of cell surface (or secreted, indicated by the prefix "s") biomarker endpoints were measured by ELISA. Overt cytotoxicity to cells in confluent adherent cultures (all systems other than the BT system) was assessed by measuring total protein levels using sulforhodamine B (SRB) staining in parallel cultures at the time of biomarker measurements, indicated as SRB endpoints. For proliferation assays for adherent cell types, individual cell types are cultured at sub-confluence and relative cell numbers quantified by SRB staining at time points optimized for each system (48 h: 3C and CASM3C systems; 72 h: BT and HDF3CGF systems; 96 h: SAg system). SRB was performed by staining cells with 0.1% SRB after fixation with 10% TCA and reading wells at 560 nm.Viability and proliferation of PBMC (T cells) was quantified by Alamar Blue reduction for the SAg and BT systems. For PBMC viability (referred to as PBMC Cytotoxicity within the assay endpoint names), cells were plated (75,000/well in a 96-well plate) and then chemical samples added for 1 h before addition of activators, SEB and TSST-1 (20 ng/mL final concentration each). Cells were incubated for 90 h. Then, Alamar Blue (20 uL/well) (Invitrogen, Cat DAL1100) was added for 6 h, and the plates were read with a fluorescence microplate reader at 546/580 nm (excitation/emission). For PBMC proliferation, cells were plated and activated as above but incubated for only 16 h prior to addition of Alamar Blue. Plates were read after 6 h.
`Cc1ccc(OP(=O)(Oc2ccc(C)cc2)Oc2ccc(C)cc2)cc1` (tested in a mixture with another compound) was tested, and the outcome was “inactive”.
For `CCc1cc(C)cc(CC)c1-c1c(OC(=O)C(C)(C)C)n2n(c1=O)CCOCC2`, the outcome was “inactive”.
`COc1ccc(CO)cc1` was tested, and the outcome was “inactive”.
In the case of `Nc1ccc(-c2ccc(N)c(N)c2)cc1N`, the outcome is reported as “inactive”.
With `CNC(=O)Oc1cc(C)c(SC)c(C)c1` the outcome was “inactive”.
For `[Cd+2].[Cl-].[Cl-]`, the outcome was “inactive” and the AC50 was 29.9 µM (active).
With `N#CCCCCC#N` the outcome was “inactive”.
`C=CC(=O)OCC(CC)CCCC` (stereo not given) was tested, and the outcome was “inactive”.
In the case of `O=C1C(Cl)=C(Cl)C(=O)C(Cl)=C1Cl`, the outcome is reported as “inactive”.
For `CC(C)(c1cc(Cl)c(O)c(Cl)c1)c1cc(Cl)c(O)c(Cl)c1`, the outcome was “inactive”.
In the case of `Oc1ccc(C2(c3ccc(O)cc3)c3ccccc3-c3ccccc32)cc1`, the AC50 is reported as 0.15 µM (active) and the outcome is reported as “inactive”.
In the case of `CC(C)CCCCCCCOC(=O)c1ccccc1C(=O)OCCCCCCCC(C)C`, the outcome is reported as “inactive”.
In the case of `O=S(=O)(c1ccccc1)c1ccccc1`, the outcome is reported as “inactive”.
For `O=c1c2ccccc2c(=O)c2c1cc(Cl)c1[nH]c3c([nH]c12)c(Cl)cc1c(=O)c2ccccc2c(=O)c13`, the outcome was “inactive”.
`O=[N+]([O-])C=Cc1ccccc1` was tested, and the AC50 was 1.03 µM (active).
With `CC(=O)/C=C/c1ccccc1` the outcome was “inactive”.
For `CCCCCCCCCCCC#N`, the outcome was “inactive”.
In the case of `CC(C)(C)C(O)C(Oc1ccc(-c2ccccc2)cc1)n1cncn1` (stereo not given), the outcome is reported as “inactive”.
`COC(C)(C)CCC[C@H](C)C/C=C/C(C)=C/C(=O)OC(C)C` was tested, and the outcome was “inactive”.
In the case of `CC(C)CCCCCCCOP(=O)(Oc1ccccc1)Oc1ccccc1`, the outcome is reported as “inactive”.
For `O=C(O)CCCc1ccc(N(CCCl)CCCl)cc1`, the AC50 was 8.11 µM (active) and the outcome was “inactive”.
With `O=[N+]([O-])c1ccc(Cl)cc1` the outcome was “inactive”.
`CCCC[N+](CCCC)(CCCC)CCCC` was tested, and the outcome was “inactive”.
`O=c1[nH]c(Cl)c(Cl)cc1Cl` was tested, and the outcome was “inactive”.
In the case of `CC(C)(C)C(=O)CCl`, the outcome is reported as “inactive”.
With `COCC(=O)N(c1c(C)cccc1C)N1CCOC1=O` the outcome was “inactive”.
`c1ccc(Nc2ccc3ccccc3c2)cc1` was tested, and the outcome was “inactive”.
`C=CCN(CC=C)C(=O)C(Cl)Cl` was tested, and the outcome was “inactive”.
For `O=C(CCl)c1ccccc1`, the AC50 was 36.2 µM (active).
With `CC1(C)[C@H](C(=O)O[C@H](C#N)c2cccc(Oc3ccccc3)c2)[C@@H]1C=C(Br)Br` the outcome was “inactive”.
In the case of `CCCOC(=O)c1ccccc1C(=O)OCCC`, the outcome is reported as “inactive”.
In the case of `O=[N+]([O-])O`, the outcome is reported as “inactive”.
`CCC(C)c1cc([N+](=O)[O-])cc([N+](=O)[O-])c1OC(=O)C=C(C)C` (stereo not given) was tested, and the AC50 was 31.9 µM (active).
In the case of `CC(C)COP(=O)(OCC(C)C)OCC(C)C`, the outcome is reported as “inactive”.
For `Clc1ccc(-c2ccccc2)cc1`, the outcome was “inactive”.
For `O=C1C=CC(=O)C=C1`, the outcome was “inactive”.
In the case of `O=P1(NCCCl)OCCCN1CCCl` (stereo not given), the outcome is reported as “inactive”.
